Screens deposited in PubChem by Paczesny and Yang Labs, IUPUI and University of Michigan.
Only a selection was taken, and hits are over-represented in it overall.
ST2 IL33 inh – IL1RL1 inhibition. Q01638. AlphaLISA ST2-Fc/biotin-IL-33 interaction, 1 h. inhibition, % for hits at 17 µM. 78,000 tested, 2.3% active; in the data active = inhibition above about 30%
Numbers stand for hits; . = inactive.

SMILES	ST2 IL33 inh
O=c1[nH]nc(CCc2ccccc2O)n1Cc1ccco1	.
CC1=C(C(N)=O)C(c2ccccc2)n2nc(SCc3ccccc3)nc2N1 (configuration not stated)	.
O=C(Nc1ccccc1)c1ccc(S(=O)(=O)N2CCCCC2)cc1	.
CCOC(=O)C(CC)Sc1nc2c(c(=O)n1-c1ccc(F)cc1)SCC2 (configuration not stated)	.
O=C(Nc1nc(-c2ccccn2)cs1)c1ccc(C(=O)c2ccccc2)cc1	.
COc1ccc(/C=C2\N=C(c3ccc(C)cc3)OC2=O)cc1Br	.
O=C(CCCN1C(=O)c2ccccc2C1=O)N1CCCC1	.
COc1ccc(C2C(C#N)=C(N)Oc3cc(C)oc(=O)c32)cc1 (configuration not stated)	.
Cc1ccc(S(=O)(=O)NCCCO)cc1	.
COc1ccc(OC)c(S(=O)(=O)Nc2ccccc2)c1	.
O=C(CSc1nc2c([nH]c3ccccc32)c(=O)n1-c1cccc(Cl)c1)N1CCOCC1	35%
CCc1cc2c(=O)c(-c3csc(-c4ccccc4)n3)coc2cc1O	.
Cc1ccc(NC(=O)CC(C)C)c([N+](=O)[O-])c1	.
CC(C)c1noc([C@@H]2C[C@@H](O)CN2Cc2cc3ccccc3o2)n1	38%
O=S(=O)(NCc1ccco1)c1ccccc1	.
CCCn1cnnc1CN(C)Cc1nc(-c2ccco2)oc1C	.
O=C(CSC1=Nc2ccccc2C2=NC(c3ccccc3)C(=O)N12)Nc1ccccc1F (configuration not stated)	.
O=[N+]([O-])c1ccc(N2CCN(c3nc(N4CCN(CCO)CC4)nc4ccccc34)CC2)cc1	31%
Nc1ccc2c(c1)C(=O)N(C1CCCCC1)C2=O	.
COc1ccc(Nc2cc(C)nc(Nc3ccc(NC(=O)CCCc4ccccc4)cc3)n2)cc1	31%
O=C(Nc1ccccc1F)C1[C@H](C(=O)O)[C@H]2C=C[C@@H]1C21CC1 (some centres not stated)	.
CCOC(=O)c1c(NC(=O)COc2ccc(OC)cc2)sc(C)c1C	.
CCc1ccc(NS(=O)(=O)c2ccc(OC)cc2)cc1	.
COc1ccccc1N1CCN([C@@H]2[C@H](O)[C@H](CO)O[C@@H]2CNS(=O)(=O)c2ccc(C)cc2)CC1	73%
CC(C)N1CCC[C@H]1c1nc(-c2ccc(-n3ccnc3)nc2)no1	35%
SMILES	ST2 IL33 inh
Cn1c2c(c3cc([N+](=O)[O-])ccc31)CCCC2=O	.
COC(=O)c1nc2n(n1)C(c1ccc(F)cc1)C(C(=O)OC1CCCCC1)=C(C)N2 (configuration not stated)	.
COc1ccc(C(=O)N2CCc3c(nc(C)[nH]c3=O)C2)c(OC)c1OC	.
O=[N+]([O-])c1ccc(-c2nc(NC3CCCCC3)c3ccccc3n2)cc1	.
Cc1cc(N2N=C(c3ccccc3)CC2=O)nc(-c2ccccc2O)n1	31.0%
c1ccc(COC2CCCN(Cc3ccc(-n4ccnc4)cc3)C2)nc1 (configuration not stated)	.
CCCCOc1ccc(C(=O)Nc2c3c(nn2C(C)(C)C)CS(=O)C3)cc1 (configuration not stated)	.
COc1ccc(/C=C2\SC(N3CCOCC3)=NC2=O)c(OC)c1	.
O=C1N(CC2CCC2)CCCC1(O)CN1CCCOCC1 (configuration not stated)	.
CCCN(c1nc(C)c(Br)c(OC)n1)S(=O)(=O)c1ccc(C)cc1	.
O=C(c1ccc(F)cc1)N1CCN=C1SCc1cccnc1	.
CNc1ncc(CN(C)c2nc(-c3cccnc3)nc3c2cnn3C)cn1	46.0%
O=C(O)C[C@@H]1CCN(C(=O)c2ccccc2)C[C@@H]1CCN1CCN(c2cccc(C(F)(F)F)c2)CC1	.
CCOC(=O)C1=C(C)Nc2ncnn2C1c1ccc(C)cc1 (configuration not stated)	.
CCn1cc(C(=O)N2CCN(C)CC2)c(=O)c2cc(S(=O)(=O)N3CCCCC3)ccc21	.
COc1ccc(C=Nc2cc(Cl)c(N)c(Cl)c2)cc1	85%
COc1cc(/C=C2/C(=O)N(c3ccccc3)N=C2C)ccc1OCCOCCOc1ccccc1	45.0%
COc1cccc2sc(=NC(=O)c3nc4ccccc4s3)n(C)c12	.
CC(=O)n1cc(/C=C2/N=C(c3ccccc3)OC2=O)c2ccccc21	61%
CC1=NN(c2ccc(Cl)c(C(=O)O)c2)C(=O)/C1=C\c1ccc(-c2cccc([N+](=O)[O-])c2)o1	.
Cc1ccc2nc(SCC(=O)c3ccc4c(c3)OCO4)[nH]c2c1	.
COc1cccc(C(=O)Nc2cccc(OCc3cc(=O)n4ccc(C)cc4n3)c2)c1	.
O=C(Nc1cccc(F)c1)N1CCN(c2ccc(F)cc2)CC1	.
COc1ccccc1C1NCC(c2ccc([N+](=O)[O-])cc2)O1 (configuration not stated)	.
CCN1C(=O)N(CCc2ccccc2)C2(CCN(CCc3ccccc3)CC2)C1=O	33%
COc1cc2c(cc1OC)C(=O)C(C)(C)N(Cc1ccccc1)C2	.
